Test results reported in the supplement of paper PMC7380943.
Counter-ions that a name gives are not always drawn.

Columns and labels:
[1] = system: CLZ3 (HCA2 human fibroblast dual HR-NHEJ reporter); experiment: NHEJ repair efficiency (GFP+ cells) relative to control (log10 fold); higher = more non-homologous end joining; settings: 5 µM; doxycycline 0.5 ug/mL
[2] = system: CLZ3 (HCA2 human fibroblast dual HR-NHEJ reporter); experiment: HR repair efficiency (tdTomato+ cells) relative to control (log10 fold); higher = more homologous recombination; settings: 5 µM; doxycycline 0.5 ug/mL
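Wherever HR repair efficiency (tdTomato+ cells) relative to control is given: compound given one day before doxycycline, which switches on I-SceI endonuclease expression to create double-strand breaks within the integrated reporter.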
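Wherever NHEJ repair efficiency (GFP+ cells) relative to control is given: compound given one day ahead of doxycycline, which switches on I-SceI endonuclease to cut the chromosomally integrated reporter and create DSBs.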

Question: `O=c1c(O)c(-c2cc(O)c(O)c(O)c2)oc2cc(O)cc(O)c12` [Myricetin] was tested. Which “NHEJ repair efficiency (log10)” value [1] did it give?
Answer: 0.0547

Question: And the “HR repair efficiency (log10)” value [2]?
Answer: 0.02

Question: Which results are given for `CC(C)=CCC[C@](C)(O[C@@H]1O[C@H](CO[C@@H]2O[C@H](CO)[C@@H](O)[C@H](O)[C@H]2O)[C@@H](O)[C@H](O)[C@H]1O)[C@H]1CC[C@]2(C)[C@@H]1[C@H](O)C[C@@H]1[C@@]3(C)CC[C@H](O[C@@H]4O[C@H](CO)[C@@H](O)[C@H](O)[C@H]4O)C(C)(C)[C@@H]3CC[C@]12C` [Gypenoside Xvii]?
Answer: NHEJ repair efficiency (log10) [1]: 0.0522; HR repair efficiency (log10) [2]: 0.00706

Question: For `C[C@H]1O[C@@H](O[C@H]2CC[C@@]3(C)[C@@H](CC[C@]4(C)[C@@H]3C=C[C@]35OC[C@@]6(CCC(C)(C)C[C@H]63)[C@@H](O)C[C@]54C)[C@]2(C)CO)[C@H](O)[C@@H](O[C@@H]2O[C@H](CO)[C@@H](O)[C@H](O)[C@H]2O)[C@H]1O` [Saikosaponin a], which “NHEJ repair efficiency (log10)” value [1] is on record?
Answer: -0.305

Question: What about the “HR repair efficiency (log10)” value [2] of the same molecule?
Answer: -0.315

Question: `COC(=O)[C@H](c1ccccc1Cl)N1CCc2sccc2C1` [Clopidogrel bisulfate] was tested. Which “NHEJ repair efficiency (log10)” value [1] did it give?
Answer: 0.138

Question: What about the “HR repair efficiency (log10)” value [2] of the same molecule?
Answer: 0.138

Question: How did the “NHEJ repair efficiency (log10)” value [1] turn out when `CC(C)(C)NCC(O)c1ccc(O)c(CO)c1` (stereo unspecified) [Salbutamol Sulfate] was run?
Answer: -0.0861

Question: And the “HR repair efficiency (log10)” value [2]?
Answer: -0.085

Question: What does the source list for `C/C=C(/C)C(=O)OC(C)(C)[C@@H]1Cc2c(ccc3ccc(=O)oc23)O1` [Columbianadin]?
Answer: NHEJ repair efficiency (log10) [1]: -0.0553; HR repair efficiency (log10) [2]: -0.0376

Question: With `COc1cc(CNC(=O)CCCCCCC(C)C)ccc1O` [Dihydrocapsaicin] as the molecule, how does the “NHEJ repair efficiency (log10)” value [1] read?
Answer: -0.263

Question: What about the “HR repair efficiency (log10)” value [2] of the same molecule?
Answer: -0.256

Question: Which “NHEJ repair efficiency (log10)” value [1] does the source give for `COc1c(O[C@@H]2O[C@H](CO)[C@@H](O)[C@H](O)[C@H]2O)cc2occ(-c3ccc(O)cc3)c(=O)c2c1O` [Tectoridin] here?
Answer: 0.116

Question: And the “HR repair efficiency (log10)” value [2]?
Answer: 0.192
